The values that follow come from PubChem BioAssay.

What is called inhibition is the drop in the measured response relative to a control, in per cent.

SMILES strings stand for the structures. Active and inactive are the calls of the source. The rule behind the calls is not given here.

A short description of this assay: inhibition of Brca1/Bard1 split-luciferase complementation, confirmation, counter-screen for Mdm2/MdmX interaction inhibitor project, luminescence, single concentration (AID 504668). Particulars: Brca1/Bard1 bimolecular luciferase complementation counterscreen, at 8 µM, hits give high values. On the technique in general: A counterscreen serves to expose hits that act by an unwanted route or on another target.
Turning to `CC1CCN(CCCNC(=O)c2ccc3c(Cl)c4c(nc3c2)CCCC4)CC1`, the inhibition is 30.3% (active).
For `O=C(/C=C/c1ccc(Cl)cc1)c1ccc([N+](=O)[O-])o1` the value was 31.4% (active); for `O=C(CCc1ccccc1)N/N=C/c1cc(Br)ccc1O`, 26.9% (active); for `CC(=O)NC(c1cc(Cl)c2cccnc2c1O)C1CC1` (stereo not given), 33.4% (active).
`Cc1ccc(C)c(NC(=S)NC(NC(=O)/C=C/c2ccccc2)C(Cl)(Cl)Cl)c1` (stereo not given): the inhibition is 31.4% (active).
For `COc1ccc(NC(=O)Nc2cccc3c2O[C@H](CN(C)Cc2ccc(-c4ccccc4)cc2)[C@@H](C)CN([C@H](C)CO)C3=O)cc1` the value was 31% (active); for `CCOc1ccccc1CNC(=O)c1cc2oc3ccccc3c2n1C`, 26.3% (active); for `O=C(CCCN1C(=O)/C(=C\c2ccccc2)SC1=S)Nc1ccccc1O`, 30.3% (active).
For `CC(C)c1cccc(O)c(=O)c1` the value was 27.6% (active); for `Cc1cc(C(=O)Nc2ccc(Cl)cc2)c(C)n1-c1ccccc1`, 30.6% (active).
For `N=c1n(CCN2CCCCC2)c2ccccc2n1CC(O)c1cccc(Br)c1` (stereo not given), the inhibition was 34.4% (active).
On to `COc1ccc(C(C)=O)cc1CSc1nnc(-c2ccc(Cl)cc2)n1-c1ccccc1`, for which the inhibition is 25.6% (active).
Under `CC(=O)NC(c1ccc(C)cc1)c1cc([N+](=O)[O-])c2cccnc2c1O` (stereo not given) stands 25% (active); under `COc1ccc(Nc2ncnc3ccc(Br)cc23)cc1OC`, 30.5% (active); under `CCOc1ccc(CNC(=O)c2cc3oc4ccccc4c3n2C)cc1`, 25.6% (active).
Under `CCc1nc(Nc2ccncc2)c2oc3ccccc3c2n1` stands 31.6% (active); under `COc1ccccc1C(NC(C)=O)c1cc(Cl)c2cccnc2c1O` (stereo not given), 31.2% (active).
Under `O=C(c1ccco1)N1CCN(C(=O)C2CCCc3c2[nH]c2ccc(Cl)cc32)CC1` (stereo not given) stands 28.5% (active); under `O=C(CCl)NCc1c(Cl)cccc1-n1cccc1`, 35.6% (active); under `CC(C)C(=O)N1CCN(c2ccc(NC(=O)c3ccc([N+](=O)[O-])o3)cc2)CC1`, 23.4% (active).
Take `O=C(CCCN1C(=O)/C(=C/c2ccccc2)SC1=S)Nc1ccccc1O`: the inhibition is 29.9% (active).
For the molecule `CC[C@]1(c2ccccc2OC)ON(c2ccccc2C(F)(F)F)C1=O`, the inhibition is 34.6% (active).
As for `CCC(C)NCC(=O)Nc1ccc(-c2nc3cc(NC(=O)CNC(C)CC)ccc3o2)cc1` (stereo not given), the inhibition is 35.6% (active).
For `Brc1cc(Br)c2ncnc(N3CCCCC3)c2c1` the value was 27.7% (active); for `CCN1CCN(c2ccc(Nc3ccnc4ccccc34)cc2)CC1`, 29.8% (active).
Under `O=C(Nc1cccc([N+](=O)[O-])c1)c1cc2ccccc2cc1O` stands 31% (active); under `Cc1sc2ncnc(N3CCC(C(=O)Nc4ccccc4C(C)(C)C)CC3)c2c1C`, 27.8% (active).
Under `COc1cccc(/C=N/NC(=O)CNC(=O)C(c2ccccc2)c2ccccc2)c1O` stands 28.6% (active); under `CN1CCN(C(=O)CCCN2C(=O)/C(=C/c3ccccc3)SC2=S)CC1`, 30.5% (active).
Regarding `CCN1/C(=C/C=C/c2oc3ccc4ccccc4c3[n+]2CC)Oc2ccc3ccccc3c21`, the inhibition is 28.6% (active).
For `COc1ccc(C2=Nn3c(nnc3-c3ccccc3F)SC2)cc1OC1CCOC1` (stereo not given) the value was 33.4% (active); for `Nc1nc(Cl)nc2c1ncn2C1CC(O)C(CO)O1` (stereo not given), 25.6% (active); for `C=CCc1cccc(/C=N/NC(=O)CNc2ccccc2)c1O`, 32.9% (active).
For `COc1ccc(C2Oc3ccccc3C3=C2C(c2cccs2)n2ncnc2N3)cc1` (stereo not given) the value was 29.5% (active); for `Cc1ccc(OC(F)F)c(NC(=O)Nc2cccc(C(F)(F)F)c2)c1`, 23.7% (active); for `Nc1nonc1-c1nc2ccccc2n1CC(=O)Nc1ccccc1`, 24.8% (active).
Take `CN(CC1CCCO1)S(=O)(=O)c1ccc(C(=O)Nc2nc(-c3ccccn3)cs2)cc1` (stereo not given): the inhibition is 27.4% (active).
For `CC(NC(=O)/C(C#N)=C/c1ccc(Cl)c([N+](=O)[O-])c1)c1ccccc1` (stereo not given) the value was 29% (active); for `Cc1cc(C)nc(SCc2ccc(C(=O)N/N=C/c3cccc(O)c3O)cc2)n1`, 35.2% (active).
As to `COc1ccc(OC)c2[nH]c(C(=O)N/N=C/c3ccccc3O)cc12`, the inhibition was 32.5% (active).
